Assay results: PubChem BioAssay (NCATS)
Records with an inconclusive call do not appear. Active and inactive are the calls of the source. The call rests on the fitted dose curve; in most records, active means well fitted inhibition curve with a large enough effect; inconclusive means small, poorly fitted or top-dose-only effect; inactive means flat fitted curve, though single readings scatter.

Each compound was assayed on KB-3-1 (assay: Cytotoxic Profiling of Annotated Libraries Using Quantitative High-Throughput Screening (AID 1296008; further: nearly all actives have a fitted effect of over 60% in size)). Details: Five cell lines viability, CellTiter-Glo ATP luminescence, 48-72 h, hits give low values.
Description: Cell-based phenotypic screening is a commonly used approach to discover biological pathways, novel drug targets, chemical probes and high-quality hit-to-lead molecules. Many hits identified from high-throughput screening campaign are ruled out through a series of follow-up potency, selectivity/specificity, and cytotoxicity assays. Prioritization of molecules with little or no cytotoxicity for a more in-depth downstream evaluation influence the future direction of projects, so cytotoxicity profiling of the screening libraries at early stage is essential for increasing the likelihood of candidate success. […] For the annotated library, we also examined the primary targets and mechanistic pathways regularly associated with cell death. To our knowledge, this is the first study to use high-throughput screening to profile large libraries for cytotoxicity assessment in both normal and cancer cell lines. In summary, the results generated here constitutes a valuable resource for the scientific community and provides insight on identifying cytotoxic compounds with particular mechanisms of action, and prioritizing compounds with suitable cytotoxicity profile for further evaluation.
A pintool (Kalypsys) was used to transfer 23 nL of compound solution to the 1536-well assay plates. After 48 or 72 hr incubation at 37 degree Celsius, 5% CO2 and 95% humidity, 2.5 uL of CellTiter-Glo (Promega) was dispensed into each well using a dispenser (Aspect Automation, St. Paul, MN) with solenoid valves (Lee Valves, Westbrook CT). Plates were left at room temperature for 10 min before imaging the ATP-coupled luminescence using a ViewLux microplate imager (PerkinElmer, Waltham, MA).
On the % scale 0 is the no-effect control and ±100 the full control effect.

CCCCOC(=O)c1ccc(N)cc1 was tested. Which max response did it give?
The max response was 0.229% (inactive).

Which max response does the source give for CC[C@]12CCCN3CCc4c(n(c5ccccc45)[C@@](O)(C(=O)OC)C1)[C@@H]32 here?
Its max response is 3.99% (inactive).

How did the max response turn out when CC(O)CCCCn1c(=O)c2c(ncn2C)n(C)c1=O (stereo not given) was run?
The max response was -8.11% (inactive).

With O=C(NCC(O)CO)c1c(I)c(C(=O)NCC(O)CO)c(I)c(N(CCO)C(=O)CO)c1I (stereo not given) as the compound, how does the max response read?
Its max response is 27.3% (inactive).

Which max response does the source give for CCN(CC)C(=O)c1cccc(C)c1 here?
Its max response is 13.2% (inactive).

How did the max response turn out when OCCN1C[C@H](O)[C@@H](O)[C@H](O)[C@H]1CO was run?
The max response was 4.48% (inactive).

Which max response does the source give for CC1CCN(CCCC(=O)c2ccc(F)cc2)CC1 here?
Its max response is -11.3% (inactive).

How did the max response turn out when CN1CC(=O)NC1=N was run?
The max response was 3.48% (inactive).

With C/C(=C(\CCO)SS/C(CCO)=C(\C)N(C=O)Cc1cnc(C)nc1N)N(C=O)Cc1cnc(C)nc1N as the compound, how does the max response read?
The max response was -5.06% (inactive).

For COc1ccc2cc(CCC(C)=O)ccc2c1, which max response is on record?
Its max response is -1.62% (inactive).

How did the max response turn out when O=C(c1ccccc1)C(O)c1ccccc1 (stereo not given) was run?
The max response was -15.7% (inactive).

How did the max response turn out when Cc1cc(O)cc(C)c1Cl was run?
Its max response is 4.13% (inactive).

With CNc1c2c(nn1C)CCCC2 as the compound, how does the max response read?
The max response was -8.03% (inactive).

With CC(=O)N[C@@H](Cc1ccc(O)cc1)C(=O)O as the compound, how does the max response read?
The max response was -4.16% (inactive).

CC(=O)SC[C@@H](Cc1ccccc1)C(=O)NCC(=O)OCc1ccccc1 was tested. Which max response did it give?
The max response was 6.03% (inactive).

For C1CCN2C[C@@H]3C[C@@H](CN4CCCC[C@@H]34)[C@H]2C1, which max response is on record?
Its max response is 4.47% (inactive).

With O=C(O)CCCCC1CCSS1 (stereo not given) as the compound, how does the max response read?
The max response was 3.98% (inactive).

With O=C(CCBr)N1CCN(C(=O)CCBr)CC1 as the compound, how does the max response read?
Its max response is -5.88% (inactive).

For CC1(c2ccccc2)OC(C(=O)O)=CC1=O (stereo not given), which max response is on record?
The max response was 17.3% (inactive).

Which max response does the source give for CN[C@@H]1[C@H](O)[C@H](NC)[C@H]2O[C@@]3(O)C(=O)C[C@@H](C)O[C@H]3O[C@@H]2[C@H]1O here?
Its max response is 16.3% (inactive).

O=C(Cn1ccnc1[N+](=O)[O-])NCc1ccccc1 was tested. Which max response did it give?
The max response was 0.421% (inactive).

Which max response does the source give for CC(=O)[C@@]1(O)CC[C@H]2[C@@H]3C[C@H](C)C4=CC(=O)C=C[C@]4(C)[C@@]3(F)[C@@H](O)C[C@@]21C here?
Its max response is 9.43% (inactive).

For O=C(NCN1CCOCC1)c1cnccn1, which max response is on record?
The max response was -13.5% (inactive).

How did the max response turn out when NS(=O)(=O)c1ccc(NC(=O)CCC(=O)O)cc1 was run?
The max response was -4.48% (inactive).

Which max response does the source give for CCCCCCCCCCCCCCCCC(C(=O)O)C(O)(CC(=O)O)C(=O)O (stereo not given) here?
Its max response is 6.88% (inactive).

How did the max response turn out when O=C(O)c1ccc[n+]([O-])c1 was run?
The max response was -1.65% (inactive).

Nc1ccncc1N was tested. Which max response did it give?
The max response was 10.8% (inactive).

With C=CCOc1ccccc1OCC(O)CNC(C)C (stereo not given) as the compound, how does the max response read?
The max response was -1.61% (inactive).

For CCC(C)(CN(C)C)OC(=O)c1ccccc1 (stereo not given), which max response is on record?
Its max response is 0.865% (inactive).

With CCCCCCCCCCOc1cc2c(=O)c(C(=O)OCC)c[nH]c2cc1OCC as the compound, how does the max response read?
Its max response is 7.91% (inactive).

How did the max response turn out when Cc1cc(-n2nc3ccc(Cl)cc3n2)c(O)c(C(C)(C)C)c1 was run?
The max response was 6.34% (inactive).

For NS(=O)(=O)c1cc2c(cc1C(F)(F)F)NCNS2(=O)=O, which max response is on record?
Its max response is -0.385% (inactive).

With CN1C[C@@H]2C[C@H]1CN2c1cc2c(cc1F)c(=O)c(C(=O)O)cn2C1CC1 as the compound, how does the max response read?
Its max response is -8.4% (inactive).

How did the max response turn out when O=C(O)COC(=O)Cc1ccccc1Nc1c(Cl)cccc1Cl was run?
The max response was 5.03% (inactive).

Which max response does the source give for CC(=O)Nc1ccc(OCCOCCOc2ccc(NC(C)=O)cc2)cc1 here?
Its max response is -2.03% (inactive).

CC1CC(OC(=O)c2ccccc2O)CC(C)(C)C1 (stereo not given) was tested. Which max response did it give?
The max response was -9.15% (inactive).

Cc1c(NC(=O)c2cccnc2)c(=O)n(-c2ccccc2)n1C was tested. Which max response did it give?
The max response was -0.639% (inactive).

For CC(C)=CCC[C@@](C)(O)[C@H]1CC=C(C)CC1, which max response is on record?
The max response was 4.77% (inactive).

For Cc1ccsc1/C=C/C1=NCCCN1C, which max response is on record?
Its max response is -0.196% (inactive).

How did the max response turn out when CCN[C@H]1CN(CCCOC)S(=O)(=O)c2sc(S(N)(=O)=O)cc21 was run?
The max response was 14.5% (inactive).
